# Source: PubChem BioAssay (NCATS)
# Records with an inconclusive call do not appear. Calls of active or inactive are those of the source. Unless noted, calls follow the shape of the dose curve; as a rule, active = well fitted curve in the direction sought with a large enough effect; inconclusive = small, poorly fitted or top-dose-only effect, or another doubt; inactive = no such curve, though single readings can be large; an effect the other way counts as inactive or inconclusive.
# Legend:
# [1] = target: Ubiquitin carboxyl-terminal hydrolase 1 (Homo sapiens) (UniProt O94782); experiment: Inhibitors of USP1/UAF1: Pilot qHTS (AID 504865);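 also: rhodamine fluorescence freed from ubiquitin-rhodamine substrate followed over time; top concentration of the series differs between compounds; % is scaled to controls: 0 for no effect and ±100 for the full control effect; nearly all actives have a fitted effect of over 35% in size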
# In short: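 USP1/UAF1 complex at 1 nM preincubated 15 min at room temperature with compound, then Ub-Rho substrate added at 150 nM final. Fluorescence (480/540 nm) read kinetically in 50 mM HEPES pH 7.8, 0.5 mM EDTA, 1 mM TCEP, 0.1 mg/ml BSA, 0.01% Tween-20.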
# [2] = target: Luciferin 4-monooxygenase (Photinus pyralis) (UniProt P08659); experiment: Biochemical firefly luciferase enzyme assay for NPC (AID 624030);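 also: purified P. pyralis luciferase at 10 nM with luciferin and ATP substrate; 0% = DMSO and -100% = full luciferase inhibition by PTC124 control; nearly all actives have a fitted effect of over 70% in size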
# In short: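 Direct inhibition of firefly luciferase enzyme (10 nM final, 50 mM Tris Acetate) assessed by luminescence within 5 minutes. Percent activity scaled between DMSO and PTC124 positive control, with concentration-effect curves classified by fit quality and response.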
# [3] = S16 Schwann cell viability assay (CellTiter-Glo assay) (AID 624031); also: potency is read from the fitted curve at half-maximal effect; nearly all actives have a fitted effect of over 70% in size
# In short: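 Rat S16 Schwann cells without reporter constructs received compound or DMSO for 24 h at 37 °C under 5% CO2. Cellular ATP was then quantified by CellTiter-Glo luminescence, with vehicle wells defined as 0% activity and cell-free wells as reference.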
# [4] = S16 Schwann cell PMP22 intronic element firefly luciferase assay (AID 624032); also: potency is read from the fitted curve at half-maximal effect; nearly all actives have a fitted effect of over 30% in size
# In short: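 Luciferase reporter of PMP22 intronic-element expression in stably transfected S16 rat Schwann cells, read by ONE-Glo luminescence after 24 h compound exposure at 37 C. Activity scaled between DMSO (0%) and positive-control PTC124; concentration-effect curves quality-classified.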
# [5] = S16 Schwann cell PMP22 intronic element beta-lactamase assay (AID 624044; calls by dose curve; also: potency is read from the fitted curve at half-maximal effect; nearly all actives have a fitted effect of over 15% in size); conditions: S16 rat Schwann cells, PMP22 element beta-lactamase FRET, 24 h; ratio activity, negative = inhibition: at 38.3 µM (top of the series) unless noted
# In short: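 Rat S16 Schwann cells with beta-Lac driven by a PMP22 intronic element, compound-treated 24 h at 37 °C. LiveBLAzer FRET B/G read: 460 nm normalized to potassium clavulanate vs DMSO; 535 nm FRET as viability; concentration-effect curves classified.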
# [6] = Primary qHTS for Huh7 cytotoxicity: counterscreen for inhibitors of MERS-S pseudotyped particle cell entry (AID 1479147; calls by dose curve; also: % is scaled to controls: 0 for no effect and ±100 for the full control effect); conditions: outcome: dose series up to 57.1 µM unless noted
# [7] = Primary qHTS for inhibitors of MERS-S pseudo-typed particle cell entry (AID 1479149; calls by dose curve; also: % is scaled to controls: 0 for no effect and ±100 for the full control effect; nearly all actives have a fitted effect of over 60% in size); conditions: outcome: dose series up to 57.1 µM unless noted
# [8] = Primary qHTS for Vero E6 cytotoxicity: counterscreen for inhibitors of SARS-S pseudo-typed particle cell entry (AID 1479150; calls by dose curve); conditions: outcome: dose series up to 57.1 µM unless noted
# [9] = Primary qHTS to identify inhibitors of SARS-CoV-2 cell entry (AID 1645846; calls by dose curve; also: nearly all actives have a fitted effect of over 45% in size); conditions: SARS-CoV-2 pseudovirus cell entry assay, luminescence; activity change, negative = inhibition: at 57.1 µM (top of the series) unless noted
# In short: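 HEK293 cells stably expressing human ACE2, pre-treated 1 h with compound, then infected with MLV particles pseudotyped with Wuhan-Hu-1 spike (C-terminal 19-aa truncation). Luciferase luminescence after 48 h at 37 °C, normalised to spike PP and bald PP.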
# [10] = target: Glutathione peroxidase 1 (Homo sapiens) (UniProt P07203); experiment: Primary qHTS Assay for Inhibitors of Recombinant Selenoprotein Glutathione Peroxidase 1 (GPX1) (AID 1845191); also: % is scaled to controls: 0 for no effect and ±100 for the full control effect; nearly all actives have a fitted effect of over 65% in size
# In short: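 10 nM GPX1 + cpd, 30 min RT; start w/ 1 mM GSH, 0.5 mM cumene hydroperoxide, 0.5 mM NADPH, 100 nM GR, 0.01% BSA; buffer 50 mM Tris-HCl pH 7.5, 2 mM EDTA, 150 mM NaCl; Fl 340/450, 0 & 15 min.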
# [11] = target: Phospholipid hydroperoxide glutathione peroxidase GPX4 (Homo sapiens) (UniProt P36969); experiment: Primary qHTS Assay for Inhibitors of Recombinant Selenoprotein Glutathione Peroxidase 4 (GPX4) (AID 1845192); also: % is scaled to controls: 0 for no effect and ±100 for the full control effect; nearly all actives have a fitted effect of over 65% in size
# In short: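 NADPH consumption, followed by fluorescence at 340/450 nm between 0 and 15 min, reports GPX4 activity via coupled glutathione reductase (100 nM). Enzyme 200 nM was pre-exposed to compound 30 min; 0.5 mM cumene hydroperoxide and 1 mM GSH served as substrates.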
# [12] = qHTS profiling for inhibitors of Plasmodium falciparum proliferation (AID 504749); also: potency is read from the fitted curve at half-maximal effect; nearly all actives have a fitted effect of over 60% in size; conditions: P. falciparum in erythrocytes, SYBR Green DNA, 72 h
# In short: (§1)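 Infected RBCs, 0.3% parasitemia/2.5% Hct final; cpd 72 h, 37 C, 5% CO2; lysis buffer with saponin/triton/SYBR Green I, o/n RT dark; FI 485/535; norm. to artemisinin (0.29 uM) and DMSO.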
# 3D7 = experiment: as above; conditions: P. falciparum in erythrocytes, SYBR Green DNA, 72 h; series mostly up to 28.7 µM
# In short: as §1
# 7G8 = experiment: as above; conditions: P. falciparum in erythrocytes, SYBR Green DNA, 72 h; series mostly up to 12.8 µM
# In short: as §1
# AA1029 = experiment: as above; conditions: P. falciparum in erythrocytes, SYBR Green DNA, 72 h; series mostly up to 28.7 µM
# In short: as §1
# AS120 = experiment: as above; conditions: P. falciparum in erythrocytes, SYBR Green DNA, 72 h; series mostly up to 28.7 µM
# In short: as §1
# ATS189 = experiment: as above; conditions: P. falciparum in erythrocytes, SYBR Green DNA, 72 h; series mostly up to 28.7 µM
# In short: as §1
# ATS95 = experiment: as above; conditions: P. falciparum in erythrocytes, SYBR Green DNA, 72 h; series mostly up to 28.7 µM
# In short: as §1
# C2A = experiment: as above; conditions: P. falciparum in erythrocytes, SYBR Green DNA, 72 h; series mostly up to 28.7 µM
# In short: as §1
# CP185 = experiment: as above; conditions: P. falciparum in erythrocytes, SYBR Green DNA, 72 h; series mostly up to 28.7 µM
# In short: as §1
# CP191 = experiment: as above; conditions: P. falciparum in erythrocytes, SYBR Green DNA, 72 h; series mostly up to 28.7 µM
# In short: as §1
# CP192 = experiment: as above; conditions: P. falciparum in erythrocytes, SYBR Green DNA, 72 h; series mostly up to 28.7 µM
# In short: as §1
# CP194 = experiment: as above; conditions: P. falciparum in erythrocytes, SYBR Green DNA, 72 h; series mostly up to 28.7 µM
# In short: as §1
# CP201 = experiment: as above; conditions: P. falciparum in erythrocytes, SYBR Green DNA, 72 h; series mostly up to 28.7 µM
# In short: as §1
# CP203 = experiment: as above; conditions: P. falciparum in erythrocytes, SYBR Green DNA, 72 h; series mostly up to 28.7 µM
# In short: as §1
# CP211 = experiment: as above; conditions: P. falciparum in erythrocytes, SYBR Green DNA, 72 h; series mostly up to 28.7 µM
# In short: as §1
# CP215 = experiment: as above; conditions: P. falciparum in erythrocytes, SYBR Green DNA, 72 h; series mostly up to 28.7 µM
# In short: as §1
# CP217 = experiment: as above; conditions: P. falciparum in erythrocytes, SYBR Green DNA, 72 h; series mostly up to 28.7 µM
# In short: as §1
# CP237 = experiment: as above; conditions: P. falciparum in erythrocytes, SYBR Green DNA, 72 h; series mostly up to 28.7 µM
# In short: as §1
# CP238 = experiment: as above; conditions: P. falciparum in erythrocytes, SYBR Green DNA, 72 h; series mostly up to 28.7 µM
# In short: as §1
# CP247 = experiment: as above; conditions: P. falciparum in erythrocytes, SYBR Green DNA, 72 h; series mostly up to 28.7 µM
# In short: as §1
# CP250 = experiment: as above; conditions: P. falciparum in erythrocytes, SYBR Green DNA, 72 h; series mostly up to 12.8 µM
# In short: as §1
# CP252 = experiment: as above; conditions: P. falciparum in erythrocytes, SYBR Green DNA, 72 h; series mostly up to 12.8 µM
# In short: as §1
# Sequence of Phospholipid hydroperoxide glutathione peroxidase GPX4 (Homo sapiens) (P36969 whole entry, looked up): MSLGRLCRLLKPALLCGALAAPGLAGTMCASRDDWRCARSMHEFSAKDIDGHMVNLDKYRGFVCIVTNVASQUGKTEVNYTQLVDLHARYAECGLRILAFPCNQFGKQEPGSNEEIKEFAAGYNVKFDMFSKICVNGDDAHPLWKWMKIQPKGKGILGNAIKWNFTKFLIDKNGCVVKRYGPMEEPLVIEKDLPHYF
# Sequence of Glutathione peroxidase 1 (Homo sapiens) (P07203 whole entry, looked up): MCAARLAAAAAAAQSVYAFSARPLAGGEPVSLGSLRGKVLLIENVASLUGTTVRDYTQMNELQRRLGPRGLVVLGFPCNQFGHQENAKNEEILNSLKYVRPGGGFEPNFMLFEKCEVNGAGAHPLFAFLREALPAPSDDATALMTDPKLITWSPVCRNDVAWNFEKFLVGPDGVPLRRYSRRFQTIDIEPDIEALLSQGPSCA
# Sequence of Luciferin 4-monooxygenase (Photinus pyralis) (P08659 whole entry, looked up): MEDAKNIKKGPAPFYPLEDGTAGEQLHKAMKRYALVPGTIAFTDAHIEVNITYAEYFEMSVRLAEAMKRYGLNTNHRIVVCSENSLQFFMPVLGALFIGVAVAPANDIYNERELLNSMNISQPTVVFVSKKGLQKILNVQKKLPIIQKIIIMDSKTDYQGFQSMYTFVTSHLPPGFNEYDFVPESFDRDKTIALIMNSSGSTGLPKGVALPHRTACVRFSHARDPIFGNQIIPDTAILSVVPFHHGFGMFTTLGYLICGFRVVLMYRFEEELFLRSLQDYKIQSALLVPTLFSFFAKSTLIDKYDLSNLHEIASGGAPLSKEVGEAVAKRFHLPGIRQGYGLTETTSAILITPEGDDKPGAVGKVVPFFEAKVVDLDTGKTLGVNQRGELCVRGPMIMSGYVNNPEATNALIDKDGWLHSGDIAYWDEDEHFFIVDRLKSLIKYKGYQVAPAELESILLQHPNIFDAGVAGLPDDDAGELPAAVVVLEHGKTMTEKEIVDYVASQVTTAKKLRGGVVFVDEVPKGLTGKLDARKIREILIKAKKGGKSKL
# Sequence of Ubiquitin carboxyl-terminal hydrolase 1 (Homo sapiens) (O94782 whole entry, looked up): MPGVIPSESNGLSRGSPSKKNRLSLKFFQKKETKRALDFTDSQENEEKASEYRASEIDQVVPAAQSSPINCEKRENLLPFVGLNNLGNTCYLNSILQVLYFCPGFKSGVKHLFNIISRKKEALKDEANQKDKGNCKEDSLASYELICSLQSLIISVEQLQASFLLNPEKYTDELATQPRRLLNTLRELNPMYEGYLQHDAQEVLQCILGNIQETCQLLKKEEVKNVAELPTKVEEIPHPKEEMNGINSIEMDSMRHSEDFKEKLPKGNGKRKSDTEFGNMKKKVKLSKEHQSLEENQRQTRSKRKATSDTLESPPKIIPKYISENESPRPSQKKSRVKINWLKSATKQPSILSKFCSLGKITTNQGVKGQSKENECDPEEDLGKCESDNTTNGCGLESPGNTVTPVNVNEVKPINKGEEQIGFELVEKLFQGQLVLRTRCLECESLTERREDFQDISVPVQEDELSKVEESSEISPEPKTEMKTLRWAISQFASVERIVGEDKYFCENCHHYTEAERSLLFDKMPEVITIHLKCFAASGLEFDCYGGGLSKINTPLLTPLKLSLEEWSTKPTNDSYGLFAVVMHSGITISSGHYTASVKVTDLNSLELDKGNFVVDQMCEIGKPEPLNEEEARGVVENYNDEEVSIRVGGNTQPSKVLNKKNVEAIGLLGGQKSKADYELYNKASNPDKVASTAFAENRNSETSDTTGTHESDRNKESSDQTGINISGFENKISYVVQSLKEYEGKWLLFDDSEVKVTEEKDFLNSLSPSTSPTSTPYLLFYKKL
structure (smiles),measurement,setting,value
CO[C@@H](COC(N)=O)C1=C(N2CC2)C(=O)C(C)=C(N2CC2)C1=O,Potency,[1],inactive
same,Potency,[2],inactive
same,Potency,[3],32.2 µM (active)
same,Potency,[4],36.1 µM (active)
same,Potency,[5],0.354 µM (active)
same,Potency,[6],inactive
same,Potency,[7],inactive
same,Potency,[8],inactive
same,"activity change, negative = inhibition",[9],-18.1%
same,Potency,[10],inactive
same,Potency,[11],inactive
same,Potency,[12]; parasite line A,0.891 µM (active)
same,Potency,[12]; parasite line B,1.41 µM (active)
same,Potency,3D7,1.26 µM (active)
same,Potency,7G8,1.26 µM (active)
same,Potency,AA1029,1.41 µM (active)
same,Potency,AS120,0.891 µM (active)
same,Potency,ATS189,2.82 µM (active)
same,Potency,ATS95,1.41 µM (active)
same,Potency,C2A,0.794 µM (active)
same,Potency,CP185,0.794 µM (active)
same,Potency,CP191,0.708 µM (active)
same,Potency,CP192,1.69 µM (active)
same,Potency,CP194,1.69 µM (active)
same,Potency,CP201,3.38 µM (active)
same,Potency,CP203,1.51 µM (active)
same,Potency,CP211,0.675 µM (active)
same,Potency,CP215,1.9 µM (active)
same,Potency,CP217,3.16 µM (active)
same,Potency,CP237,1.26 µM (active)
same,Potency,CP238,1.41 µM (active)
same,Potency,CP247,0.708 µM (active)
same,Potency,CP250,1.41 µM (active)
same,Potency,CP252,0.794 µM (active)
